Consider 16 compounds from paper PMC5540273 (PLoS ONE, 2017).

“And” between values parts separate entries of the source, which are not always exact repeats. Equal values may be shown once. Read-outs that look alike come from different tables or passages of the source.

One assay deals with T1, YANK3.
T1 construct: gene STK32C
The note with it: concentration: 1 μM, replicates: in singlicate, n = 1.

The subject of the next assay is T2, YES.
T2 construct: gene YES1
The note with it: concentration: 1 μM, replicates: in singlicate, n = 1.

The test system of the next assay is T3, YSK1.
T3 construct: gene STK25
The note with it: concentration: 1 μM, replicates: in singlicate, n = 1.

Another assay relates to T4, YSK4.
T4 construct: gene MAP3K19
The note with it: concentration: 1 μM, replicates: in singlicate, n = 1.

The subject of another assay is ZAK. As to conditions: concentration: 1 μM, replicates: in singlicate, n = 1.
For another assay, the system named is ZAP70. As to conditions: concentration: 1 μM, replicates: in singlicate, n = 1.
In a further assay the test system is T5, p38-alpha.
T5 construct: gene MAPK14
As to conditions: concentration: 1 μM, replicates: in singlicate; n = 1.

The test system of the next assay is T6, p38-beta.
T6 construct: gene MAPK11
As to conditions: concentration: 1 μM, replicates: in singlicate; n = 1.

The next assay relates to p38-delta. The note with it: concentration: 1 μM, replicates: in singlicate, n = 1.
The subject of the next assay is T7, p38-gamma.
T7 construct: gene MAPK12
The note with it: concentration: 1 μM, replicates: in singlicate, n = 1.
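Further: KINOMEscan kinase panel screen.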

On to `O=C(Nc1n[nH]c2cc(-c3cccc(F)c3)ccc12)C1CC1` [SB-735464], for which the “%Inh” value in the assay on YANK3 was determined as 0%; in the assay on YES it was 1%; in the assay on YSK1, 0%; in the assay with YSK4, 82%; in the assay with ZAK, 8%; with ZAP70 it was 0%. Moreover, the “%Inh” value in the assay on p38-alpha worked out at 1%; in the assay on p38-beta, 7%; with p38-delta, 0%; with p38-gamma, 15%.

For `NS(=O)(=O)c1cccc(-c2ccc3nccc(-c4cccc(S(N)(=O)=O)c4)c3c2)c1` [GW867253], the “%Inh” value turned out to be 0% in the assay on YANK3; 0% with YES; 0% with YSK1; 26% in the assay with YSK4; 2% with ZAK; 12% in the assay with ZAP70. The “%Inh” value in the assay on p38-alpha was 1%; in the assay on p38-beta, 3%; in the assay with p38-delta, 0%; in the assay with p38-gamma, 0%.

Regarding `O=C(c1ccc(-c2cc(-c3c[nH]nc3-c3ccccn3)ccn2)cc1)N1CCOCC1` [GW812171], the “%Inh” value in the assay with YANK3 turned out to be 0%; in the assay with YES, 0%; with YSK1 it was 0%; in the assay with YSK4, 0%; in the assay with ZAK, 29%; in the assay on ZAP70, 0%. Moreover, the “%Inh” value in the assay on p38-alpha is 20%; in the assay on p38-beta it was 8%; in the assay on p38-delta, 0%; with p38-gamma it was 0%.

For `COCCNC(=O)c1ccc(-c2cc(C(=O)NC3CC3)cc(F)c2C)cc1` [GW868318], the “%Inh” value in the assay with YANK3 stood at 22%; in the assay with YES, 4%; in the assay on YSK1, 0%; in the assay with YSK4, 33%; in the assay on ZAK it was 23%; in the assay with ZAP70 it was 0%. Moreover, the “%Inh” value in the assay with p38-alpha came to 100%; in the assay on p38-beta, 94%; in the assay with p38-delta it was 0%; in the assay on p38-gamma, 29%.

As to `Cc1ccc(NC(=O)c2ccnc(N3CCN(C)CC3)c2)cc1-c1ccc(C(=O)NCC2CC2)cc1` [GW775604], the “%Inh” value is 0% with YANK3; 0% in the assay with YES; 19% with YSK1; 0% in the assay with YSK4; 0% with ZAK; 0% with ZAP70. Moreover, the “%Inh” value with p38-alpha turned out to be 32%; in the assay with p38-beta it was 35%; in the assay with p38-delta it was 10%; in the assay with p38-gamma it was 0%.

With `CCc1ccnc(/C=C/c2n[nH]c3cc(Sc4ccccc4C(=O)NC)ccc23)c1`, the “%Inh” value in the assay on YANK3 was determined as 0%; with YES, 4%; with YSK1 it was 0%; in the assay with YSK4, 60%; in the assay on ZAK, 37%; in the assay on ZAP70, 20%. The “%Inh” value in the assay with p38-alpha is given as 0%; with p38-beta it was 0%; with p38-delta, 7%; with p38-gamma, 7%.

Consider `COc1cc2ncn(-c3cc(OCc4sccc4Cl)c(C(N)=O)s3)c2cc1OC` [GSK448459], for which the “%Inh” value worked out at 0% in the assay with YANK3; 6% with YES; 0% with YSK1; 89% with YSK4; 0% in the assay with ZAK; 0% in the assay with ZAP70. In addition, the “%Inh” value with p38-alpha is recorded as 0%; in the assay with p38-beta it was 0%; in the assay with p38-delta it was 23%; in the assay on p38-gamma, 0%.

Take `CN(C1=C(c2ccccc2)C(=O)NC1=O)c1ccccc1` [SB-334860]: the “%Inh” value in the assay with YANK3 is given as 17%; in the assay with YES, 17%; with YSK1 it was 21%; with YSK4, 9%; in the assay with ZAK it was 79%; in the assay with ZAP70, 0%. Besides, the “%Inh” value is recorded as 0% in the assay with p38-alpha, 5% in the assay with p38-beta, 22% in the assay on p38-delta and 5% in the assay with p38-gamma.

As to `COc1ccc(COc2cc(-n3cnc4ccccc43)sc2C(N)=O)cc1` [GSK1024304], the “%Inh” value is recorded as 0% in the assay with YANK3; 0% in the assay on YES; 0% in the assay on YSK1; 15% with YSK4; 14% with ZAK; 0% in the assay with ZAP70. Further, the “%Inh” value with p38-alpha stood at 35%; with p38-beta, 0%; in the assay with p38-delta it was 36%; with p38-gamma, 0%.

`CCc1nc(-c2cccc(C)c2)c(-c2ccnc(NCc3ccccc3)c2)s1`: the “%Inh” value in the assay with YANK3 came out at 19%; in the assay with YES, 0%; with YSK1 it was 6%; in the assay on YSK4, 0%; with ZAK, 11%; in the assay on ZAP70, 0%. In addition, the “%Inh” value in the assay with p38-alpha is 99.8%; in the assay on p38-beta it was 69%; with p38-delta, 0%; in the assay on p38-gamma, 0%.

For `CSc1ccc(-c2cc3ncnc(SCC(=O)O)c3s2)cc1`, the “%Inh” value with YANK3 came to 0%; with YES it was 0%; with YSK1 it was 0%; with YSK4 it was 7%; with ZAK, 0%; in the assay with ZAP70, 0%. Also, the “%Inh” value with p38-alpha turned out to be 0%; in the assay on p38-beta, 0%; in the assay on p38-delta it was 34%; with p38-gamma, 5%.

For the compound `N#Cc1c(N2CCOCC2)sc(-c2ccn[nH]2)c1-c1ccc(Cl)cc1`, the “%Inh” value with YANK3 was found to be 16%; in the assay on YES it was 7%; in the assay on YSK1 it was 0%; with YSK4 it was 28%; in the assay with ZAK, 0%; in the assay with ZAP70, 0%. Also, the “%Inh” value in the assay on p38-alpha is reported as 7%; with p38-beta it was 14%; in the assay with p38-delta, 0%; with p38-gamma it was 6%.

`COc1cc2c(cc1OCCN1CCN(C)CC1)ncc1c3ccc(C#N)cc3[nH]c21`: the “%Inh” value was determined as 35% in the assay on YANK3; 3% in the assay on YES; 0% in the assay on YSK1; 89% with YSK4; 0% in the assay on ZAK; 0% in the assay on ZAP70. Moreover, the “%Inh” value is 0% in the assay with p38-alpha, 1% with p38-beta, 7% in the assay on p38-delta and 35% with p38-gamma.

On to `Cl.Cl.Cl.Fc1ccc(-c2ncn(C3CCNCC3)c2-c2ccnc(Nc3ccccc3)n2)cc1` [SB-238039], for which the “%Inh” value with YANK3 (1 µM) is 58% and 48%; in the assay with YES (1 µM), 22% and 26%; in the assay on YSK1 (1 µM), 10% and 0%; in the assay with YSK4 (1 µM), 39% and 0%; in the assay on ZAK (1 µM), 11% and 0%; with ZAP70 (1 µM), 12% and 14%. The “%Inh” value in the assay on p38-alpha is 100%; in the assay with p38-beta, 100%; in the assay on p38-delta (1 µM) it was 98.6% and 99.7%; in the assay on p38-gamma (1 µM), 93.1% and 100%.

For `O=c1cc(N2CCOCC2)nc2n(Cc3cccc4ccccc34)ccn12` [GSK2333389], the “%Inh” value with YANK3 is 38%; with YES, 2%; in the assay on YSK1 it was 0%; in the assay with YSK4 it was 15%; in the assay with ZAK it was 3%; in the assay with ZAP70 it was 0%. Also, the “%Inh” value with p38-alpha is 0%; with p38-beta it was 0%; in the assay with p38-delta it was 16%; in the assay with p38-gamma, 0%.

As to `Cc1nnc(-c2ccc3ncc(-c4ccc(S(C)=O)cc4)n3c2)o1` (stereo not shown), the “%Inh” value in the assay with YANK3 was determined as 5%; in the assay on YES, 0%; in the assay with YSK1, 0%; with YSK4 it was 3%; with ZAK it was 0%; in the assay with ZAP70 it was 0%. Also, the “%Inh” value in the assay on p38-alpha was determined as 9%; with p38-beta it was 1%; with p38-delta it was 7%; in the assay on p38-gamma, 10%.
